# The list is not random: actives were taken first. Their share in the collection is about 5.4%.
# SKKanGAS inh: S. pyogenes SKKanGAS growth inhibitors in kanamycin, primary screen, streptokinase expression inhibitor project, SKKanGAS strain, BacTiter-Glo luminescence; inhibition, % at 7.5 µM; 300,000 compounds, 1.3% hits; 6 h; AID 1662, 2009;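 active = mean replicate score, as percent of positive control median, at least 50; inconclusive = mean below 50 but one replicate at or above 50; inactive = mean and every replicate below 50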;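 also: strain carries kanamycin resistance gene driven by streptokinase promoter and grows in 40 µg/ml kanamycin; loss of luminescence reflects streptokinase promoter inhibition or plain growth inhibition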
# CSC inhib: cancer stem cell viability inhibitors, primary screen, luminescence | cancer stem cell-like cells viability | inhibition, % at 7.5 µM | 300,000 compounds, 1.1% hits | AID 2717, 2010; in the data active = inhibition above about 75%; inconclusive = no clear call, values can overlap the other calls; tested in HMLE shEcad cells
# MPTP inh: mitochondrial permeability transition pore inhibitors, primary screen, biochemical, isolated mouse mitochondria, absorbance; 360,000 compounds, 1.4% hits; AID 602449, 2012; inhibition, % at 10 µM; Ca2+ swelling absorbance, 30 min;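 active = inhibition of 50% or more, scaled per plate between neutral and stimulator controls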
# Mdm2-MdmX inh: inhibitors of human Mdm2-MdmX association, primary screen, cell-based, luminescence, split luciferase, SaOS-2, uHTS; SaOS-2 split-luciferase Mdm2/MdmX complementation; inhibition, % at 8 µM; 330,000 compounds, 3% hits; Protein Mdm4 (Homo sapiens) + E3 ubiquitin-protein ligase Mdm2 (Homo sapiens), …;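 active = inhibition of at least 50% at 8 µM in the primary screen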
# Target sequence (O15151 whole entry, looked up): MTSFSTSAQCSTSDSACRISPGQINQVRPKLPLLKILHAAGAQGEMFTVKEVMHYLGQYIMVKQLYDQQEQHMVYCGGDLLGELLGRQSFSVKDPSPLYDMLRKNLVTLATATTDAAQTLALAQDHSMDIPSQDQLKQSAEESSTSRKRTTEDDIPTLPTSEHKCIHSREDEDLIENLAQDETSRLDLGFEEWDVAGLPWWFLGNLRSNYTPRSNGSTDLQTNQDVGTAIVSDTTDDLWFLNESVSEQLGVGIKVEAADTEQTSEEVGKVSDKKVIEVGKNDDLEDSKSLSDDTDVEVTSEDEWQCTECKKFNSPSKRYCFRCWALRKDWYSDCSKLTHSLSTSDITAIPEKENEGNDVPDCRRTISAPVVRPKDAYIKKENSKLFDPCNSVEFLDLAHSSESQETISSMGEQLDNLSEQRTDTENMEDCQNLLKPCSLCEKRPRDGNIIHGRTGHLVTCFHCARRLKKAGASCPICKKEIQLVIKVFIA
# Target sequence (Q00987 whole entry, looked up): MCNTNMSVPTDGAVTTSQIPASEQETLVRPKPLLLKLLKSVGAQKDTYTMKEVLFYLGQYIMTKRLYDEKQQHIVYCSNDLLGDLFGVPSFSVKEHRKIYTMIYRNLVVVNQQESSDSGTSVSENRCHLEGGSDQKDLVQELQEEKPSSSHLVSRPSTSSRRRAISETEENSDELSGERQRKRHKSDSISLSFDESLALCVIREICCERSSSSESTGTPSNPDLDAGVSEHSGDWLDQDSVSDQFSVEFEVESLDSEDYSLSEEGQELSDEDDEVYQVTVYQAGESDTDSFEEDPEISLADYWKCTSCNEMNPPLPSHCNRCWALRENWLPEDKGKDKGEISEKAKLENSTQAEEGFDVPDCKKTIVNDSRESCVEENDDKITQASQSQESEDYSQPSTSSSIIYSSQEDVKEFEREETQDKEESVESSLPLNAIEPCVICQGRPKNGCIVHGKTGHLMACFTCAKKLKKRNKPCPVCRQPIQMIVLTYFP
# Calb FLC: C. albicans growth inhibition with fluconazole, primary screen, CaCi-2 strain, Alamar Blue fluorescence; C. albicans CaCi-2 (fluconazole-resistant clinical isolate) + fluconazole, 48 h; growth inhibition, % (no concentration beside the values); AID 1979, 2009; 300,000 compounds, 0.57% hits;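 active = growth inhibition above about 58% in most replicates, limit read from the data, passing the limit was not always enough; inconclusive = exactly half the replicates above a set limit; inactive = most replicates below a set limit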;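 also: all wells also contain fluconazole at 8 µg/ml as a sub-toxic cotreatment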
# Beta apoptosis: inhibitors of cytokine-induced beta cell apoptosis, primary screen, luminescence; 300,000 compounds, 0.8% hits; protection from apoptosis, % (no concentration beside the values); AID 435005, 2010; INS-1E cytokine-induced death, ATP luminescence, 48 h; percent of positive-control rescue, neutral wells zero;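 active = Every replicate reaches about 75%, or at least half do and their mean reaches it too, limit read from the data; inconclusive = At least half of replicates reach the limit but their mean does not; inactive = Under half of replicates reach the limit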;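 also: higher means more ATP so stronger rescue from cytokine killing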
# Hits are given with their value; i = inactive; ? = inconclusive; nt = not tested or not shown.
SMILES,SKKanGAS inh,CSC inhib,MPTP inh,Mdm2-MdmX inh,Calb FLC,Beta apoptosis
Cc1ccccc1NC(=O)CN1C(=O)NC2(CCc3ccccc32)C1=O (configuration not stated),nt,i,i,i,nt,i
O=C(NNc1ccc([N+](=O)[O-])cc1)Nc1ccccc1,i,i,i,i,i,i
COCCn1cnc2c1c(=O)n(CC(=O)NC1CCCCC1)c(=O)n2Cc1ccccc1,nt,nt,i,nt,nt,nt
CCCCOC(=O)c1ccc(NC(=S)N2CCN(c3ncc4c(=O)c(C(=O)O)cn(CC)c4n3)CC2)cc1,91.6,i,i,i,i,i
COc1ccc(N2CCN(C(=O)COC(=O)CC(NC(N)=O)c3ccc(Cl)cc3)CC2)cc1 (configuration not stated),nt,nt,i,nt,nt,nt
c1nc(NCc2ccc3c(c2)OCO3)c2cc(-c3ccc4c(c3)OCCO4)ccc2n1,nt,nt,i,i,nt,99.2
CCC(C)Sc1ccc(-c2nc3ccc(C)cn3c2NCc2ccccc2)cc1 (configuration not stated),nt,nt,i,i,nt,nt
CCCCSc1ccc2nc(-c3ccc(C#N)cc3)cn2c1,54,i,i,i,i,i
CSc1nc(O)c(C(c2ccc(C)cc2)c2c(O)nc(SC)[nH]c2=O)c(=O)[nH]1,i,i,i,i,i,i
Cc1ccc(S(=O)(=O)CC(CN2CCOCC2)N2CCOCC2)cc1 (configuration not stated),i,i,i,i,i,i
Cc1ccc(NS(=O)(=O)c2ccc(NC(=O)C(C)Sc3ccc(Cl)cc3)cc2)c(C)c1 (configuration not stated),i,77,i,i,i,i
CCn1c(O)c(C=C2N=c3ccccc3=N2)sc1=S,i,i,i,i,i,i
Cn1c(=O)c(C(=O)CN2CCCCC2)c(N)n(Cc2ccccc2)c1=O,i,i,i,i,i,i
COc1ccc(-c2oc3ccc(N4CCOCC4)cc3c2C#CCO)cc1,i,97,i,i,i,nt
COc1cccc(-n2c(SCc3cc(=O)oc4cc(O)c(O)cc34)nc3ccccc3c2=O)c1,i,99.8,i,nt,106.4,i
O=c1[nH]c(C(Cl)(Cl)Cl)nc2ccc3ccccc3c12,i,nt,i,i,i,i
CCOC(=O)c1ccc(NC(=S)NN)cc1,70,i,i,i,i,i
CC(=O)Nc1ccccc1C(=O)C(=O)Nc1cccc(Br)c1,i,i,i,i,i,i
COCc1ccc(-c2c(-c3ccsc3)sc3ccccc23)cc1,nt,i,i,i,nt,i
O=S(=O)(Nc1nccs1)c1cnc(Cl)c(Br)c1,i,i,i,i,i,i
COc1cccc(Nc2c3c(nc4c(-c5ccccc5)c(C)nn24)CCC3)c1,78,i,i,i,i,i
CCC(C)(C)NC(=O)C(c1ccc(OC)cc1)N(C(=O)CCC(=O)Nc1cc(C)on1)c1ccccc1OC (configuration not stated),i,i,i,i,i,i
Cc1ccccc1-c1csc(C(O)c2ccc(F)cc2)n1 (configuration not stated),nt,nt,i,nt,nt,nt
CCNC(=S)NNC(=O)c1cc(-c2cccc(C)c2)nc2ccccc12,i,i,i,i,115.9,i
Oc1cccc2ccc(/C=C/c3ccccc3Cl)nc12,99,i,i,i,i,i
SMILES,SKKanGAS inh,CSC inhib,MPTP inh,Mdm2-MdmX inh,Calb FLC,Beta apoptosis
COc1ccc(-n2cnc3cc(NS(=O)(=O)c4ccc(C)cc4)ccc32)cc1,nt,i,i,i,nt,i
Oc1ccc(Cl)cc1-c1cc(-c2ccccc2)n[nH]1,55,i,i,i,i,i
O=C(NNc1ccc(Cl)cc1)c1c(F)cccc1Cl,i,i,i,i,82.6,i
CCOC(=O)c1ccc(NC(=O)c2nc[nH]c2C(=O)N[C@@H](CC(C)C)C(=O)OC(C)(C)C)cc1,i,i,i,i,i,i
COc1ccc(CN2C(=O)c3ccccc3C2=O)cc1C(=O)Nc1ccccc1N1CCOCC1,i,i,i,i,i,i
CCOC(=O)C1CCN(S(=O)(=O)c2cccc3nonc23)CC1,i,i,i,i,i,i
CC1(C)CN(c2ccccc2)N(C(=O)c2ccc(C#N)cc2)C1=O,i,91,i,i,85,i
O=[N+]([O-])c1cc([N+](=O)[O-])c(Oc2cccc3ccccc23)cc1NN1CCCCC1,nt,nt,i,nt,nt,nt
CCCCn1c(NC(=O)C2CCCCC2)nc2ccccc21,97,i,i,i,i,i
CCNC(=S)NNC(=O)c1cc(-c2ccc(OC)cc2)nc2ccccc12,i,i,i,i,99.3,i
Cc1ccc(C2C3CSCC=C3C(C#N)=C(N)C2(C#N)C#N)cc1 (configuration not stated),i,i,i,i,90,i
COc1ccc(C#Cc2ccc3c(=O)c4ccccc4n(C)c3c2)cc1,76,i,nt,i,i,i
COc1ccc(C2CC(c3ccccc3OC(C)=O)=NN2C(=O)/C=C/c2ccccc2)cc1 (configuration not stated),i,i,i,i,i,i
CN(C)C(=O)N1CCC(C(=O)N2CCCC(C(=O)c3cccc4ccccc34)C2)CC1 (configuration not stated),i,nt,i,i,i,i
COc1ccc(Cn2nnnc2C(C(C)C)N(Cc2ccco2)Cc2cccs2)cc1 (configuration not stated),i,77,i,i,i,i
CC(C)c1ccc(NC(=O)c2cc(S(=O)(=O)NCC3COc4ccccc4O3)ccc2F)cc1 (configuration not stated),69,123,i,i,i,i
Oc1cccc2ccc(/C=C/c3c(F)cccc3Cl)nc12,74,i,i,i,i,nt
COc1cccc(S(=O)(=O)NCc2ccc(C(=O)N3CCN(c4ccccc4OC)CC3)cc2)c1,i,i,i,i,i,nt
CN1/C(=C\C(=S)NC(=O)c2cccc(Br)c2)C(C)(C)c2ccccc21,i,i,i,i,i,116
COc1ccc(Cl)cc1NC(=O)CN(C1CCCCC1)S(C)(=O)=O,i,i,i,i,i,i
Cc1cccc(N/C=C/c2onc(C)c2[N+](=O)[O-])c1,i,i,i,i,i,i
Cc1[nH]n(C(N)=S)c(=O)c1N=Nc1ccc(S(=O)(=O)N2CCCCCC2)cc1,i,i,i,i,104,i
Cc1cccc(-c2nc(Nc3cccc(O)c3)c3ccccc3n2)c1,i,81,i,i,i,i
COC(=O)C1CCN(Cc2nnc(-c3ccccc3)o2)CC1,i,i,i,i,i,i
CCc1cc2ccc(C)cc2nc1SCC(=O)c1ccc(NC(C)=O)cc1,i,87,i,i,i,i
CCCCCc1ccc(-c2cn(Cc3ccc([N+](=O)[O-])cc3)nn2)cc1,i,i,i,i,i,i

# Compound activity as filed in PubChem BioAssay.
